Pol eta inh-1 = DNA polymerase eta (human) inhibition; Q9Y253; recombinant Pol eta, fluorescent DNA replication assay; Potency, µM (doses to about 114 µM), hits mostly inhibitors; hit rate 1.2% among 390,000; AID 588591
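Pol eta at 10 nM preincubated with compounds 15 min at room temperature; reaction started with fluorescent substrate (50 nM final) and read kinetically at 0 and 10 min.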
Pol kappa inh-1 = blocks human DNA polymerase kappa activity; Potency, µM (top dose mostly 107 µM), hits mostly inhibitors; Q9UBT6; purified Pol kappa, fluorescent DNA synthesis assay, 10 min; hit rate 0.53% among 400,000; AID 588579
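Activity was followed as the change in fluorescence between reads at 0 and 10 min after starting the reaction with 50 nM substrate. Beforehand, 10 nM polymerase had been preincubated with compound for 15 min at room temperature.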
POLB inh = inhibitors of human DNA polymerase beta; Potency, µM (titrated, usually from 114 µM), actives largely listed as inhibitors; Pol beta primer extension/strand displacement, fluorescence kinetic; AID 485314; hit rate 1.3% among 340,000; P06746
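Values derive from four-parameter Hill fits of normalized kinetic data: reads at 0 and 10 min following addition of 50 nM substrate to 10 nM Pol beta preincubated 15 min with compound.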
GLS inh = blocks human kidney-isoform glutaminase activity | Potency, µM (series often up to 45.5 µM), hits mostly inhibitors | hit rate 0.21% among 410,000 | GLS enzymatic activity, qHTS titration | AID 624170 | O94925
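hKGA; 45 mM KH2PO4 pH 8.2 + 0.02% Tween-20; cpd via pin tool; 1 mM Gln soln; GluOx/HRP/Amplex Red; RT 30 min; fluor. t0 & final.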
POLI inh = blocks human DNA polymerase iota activity. Pol iota fluorescent replication assay, 10 min. Potency, µM (titrated, usually from 115 µM), usual class: inhibitors. hit rate 1% among 390,000
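Pol iota at 10 nM preincubated 15 min with compounds at room temperature; reaction started with fluorescent substrate, 50 nM final. Fluorescence read kinetically at 0 and 10 min; buffer-only wells as negative control.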
KAT2A inh = GCN5L2 (KAT2A) acetyltransferase inhibition. AID 504327. GCN5L2 HAT assay, ThioGlo1 CoA-SH fluorescence. hit rate 0.21% among 390,000. Potency, µM (top dose mostly 58.9 µM), actives largely listed as inhibitors
Target sequence (Q92830 whole entry, looked up): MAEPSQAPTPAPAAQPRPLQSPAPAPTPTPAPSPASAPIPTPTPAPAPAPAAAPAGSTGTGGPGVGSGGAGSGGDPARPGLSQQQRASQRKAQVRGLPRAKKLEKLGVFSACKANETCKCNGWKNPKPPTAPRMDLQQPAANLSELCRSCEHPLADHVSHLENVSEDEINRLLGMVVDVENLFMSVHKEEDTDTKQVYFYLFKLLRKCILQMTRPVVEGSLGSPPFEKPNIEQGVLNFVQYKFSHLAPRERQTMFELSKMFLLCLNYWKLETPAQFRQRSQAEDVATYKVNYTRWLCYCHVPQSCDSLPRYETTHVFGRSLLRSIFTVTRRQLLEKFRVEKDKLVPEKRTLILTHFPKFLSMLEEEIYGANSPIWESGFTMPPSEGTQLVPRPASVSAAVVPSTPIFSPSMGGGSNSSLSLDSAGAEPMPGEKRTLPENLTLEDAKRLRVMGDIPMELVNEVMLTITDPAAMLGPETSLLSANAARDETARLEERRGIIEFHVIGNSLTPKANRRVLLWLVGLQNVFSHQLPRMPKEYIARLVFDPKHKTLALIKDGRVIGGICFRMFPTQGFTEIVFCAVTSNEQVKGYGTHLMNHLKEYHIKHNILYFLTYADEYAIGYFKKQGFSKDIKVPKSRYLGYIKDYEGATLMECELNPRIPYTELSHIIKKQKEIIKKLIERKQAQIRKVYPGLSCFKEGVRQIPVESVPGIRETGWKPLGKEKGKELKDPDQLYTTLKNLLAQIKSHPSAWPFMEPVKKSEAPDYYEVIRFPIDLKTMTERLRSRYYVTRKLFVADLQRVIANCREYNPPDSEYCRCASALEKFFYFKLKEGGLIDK
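Enzyme at 20nM final was mixed with library compounds for 15 min at room temperature. Peptide H3(1-25) at 75uM, acetyl-CoA at 70uM and ThioGlo1 at 50uM were then added. Plates were read immediately and after 20 min (Ex340nm/Em540nm).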
TbPGK inh = blocks T. brucei phosphoglycerate kinase. shares compounds with Pol kappa inh-1. AID 686980. Potency, µM (top dose mostly 57.5 µM), hits mostly inhibitors. hit rate 79% among 500. TbPGK coupled GAPDH assay, Kinase-Glo luminescence; also: nearly all actives have a fitted effect of over 65% in size
POLI cherry-pick = Confirm cherry-picked inhibitors of human polymerase iota. hit rate 77% among 1,500. AID 720496. Pol iota primer extension, TAMRA/BHQ fluorescence. shares compounds with Pol kappa inh-1. Potency, µM, most hits filed as inhibitors
GALK inh confirm = confirmation of human galactokinase (GALK) inhibitors | hit rate 70% among 150 | shares compounds with Pol eta inh-1 | Potency, µM (titrated, usually from 115 µM), most hits filed as inhibitors | purified GALK, Kinase-Glo ATP depletion luminescence
Redox cycling = counter-screen for GALK inhibitors: redox cycling H2O2 generation; shares compounds with Pol eta inh-1; Phenol red-HRP H2O2 redox cycling, absorbance 600 nm; Potency, µM (highest dose often 115 µM), usual class: inhibitors; hit rate 40% among 150; AID 2035
HEK293 viability = reduces HEK-293 cell viability in GALK counter-screen; shares compounds with Pol eta inh-1; hit rate 10% among 170; AID 2547; HEK-293 viability, ATP luminescence (CellTiter-Glo), 24/48 h; Potency, µM (top dose mostly 46.1 µM), usual class: inhibitors
Pol kappa inh-2 = confirmation of human DNA polymerase kappa inhibitors; shares compounds with Pol eta inh-1; purified Pol-kappa, fluorescent strand-displacement substrate; Potency, µM, actives largely listed as inhibitors; hit rate 76% among 920; AID 720501
Pol eta inh-2 = confirmation of human DNA polymerase eta inhibitors; shares compounds with Pol eta inh-1; Pol eta primer extension, TAMRA/BHQ fluorescence, 10 min; Potency, µM, hits mostly inhibitors; hit rate 64% among 2,600; AID 720502
Each line names hits and unclear results; the compound was inactive in the other large screens (follow-up assays come after a bar, where shown). An excerpt weighted towards active compounds, which were near 2.4% of everything screened. Calls follow the shape of the dose curve; as a rule, active = well fitted curve in the direction sought with a large enough effect; inconclusive = small, poorly fitted or top-dose-only effect, or another doubt; inactive = no such curve, though single readings can be large; an effect the other way counts as inactive or inconclusive.

CC[n+]1c(/C=C/C=C/c2ccc(N(C)C)cc2)sc2ccccc21	Pol eta inh-1 inconclusive | TbPGK inh inconclusive
CN(CCc1cnn(C)c1)C(=O)C1CCC(=O)N(CC2CCCCC2)C1 (stereo not drawn)	KAT2A inh inconclusive
O=c1[nH]c(=S)[nH]c(O)c1N=Nc1ccc(SC(F)F)cc1	POLI inh inconclusive
O=C1/C(=C\c2ccccc2)C[C@@]2(O)[C@H]3Cc4ccc(O)c5c4[C@@]2(CCN3CC2CC2)[C@H]1O5	none (no result: Pol eta inh-1, POLB inh, GLS inh, POLI inh)
C[C@H]1[C@@H]2Cc3ccc(O)cc3[C@]1(C)CCN2CCc1ccccc1	none (no result: Pol eta inh-1, Pol kappa inh-1, POLB inh, POLI inh, KAT2A inh)
O=C(Cc1cc(=O)oc2cc(O)ccc12)NN=Cc1ccc(N(CCCl)CCCl)cc1	Pol eta inh-1 15.8µM, Pol kappa inh-1 inconclusive, GLS inh inconclusive, POLI inh inconclusive (no result: POLB inh, KAT2A inh) | POLI cherry-pick inconclusive | Pol eta inh-2 inconclusive
CC[n+]1c(-c2ccccc2)c2cc(N)ccc2c2ccc(N)cc21	Pol eta inh-1 4.47µM, Pol kappa inh-1 20µM, POLI inh 39.8µM, KAT2A inh inconclusive (no result: POLB inh) | POLI cherry-pick 15 | Pol kappa inh-2 9.47 | Pol eta inh-2 inconclusive
O=C1NC(=O)N(c2cccc(Cl)c2)C(=O)/C1=C\c1ccc(Sc2nc3ccccc3[nH]2)o1	Pol eta inh-1 17.8µM, Pol kappa inh-1 22.4µM, POLB inh 31.6µM, POLI inh inconclusive, KAT2A inh inconclusive | POLI cherry-pick 75.2 | Pol eta inh-2 26.9
COC(=O)c1nc(-c2ccc3c(n2)C(=O)C(N)=C(OC)C3=O)c(N)c(-c2ccc(OC)c(OC)c2O)c1C	Pol eta inh-1 10µM, Pol kappa inh-1 inconclusive, POLB inh inconclusive, POLI inh 8.91µM | POLI cherry-pick 47.4 | GALK inh confirm 5.3µM | Redox cycling 6.68µM | HEK293 viability inactive | Pol eta inh-2 inconclusive
O=[N+]([O-])c1cc(S(=O)(=O)c2ccc(O)c([N+](=O)[O-])c2)ccc1O	Pol eta inh-1 2.82µM, Pol kappa inh-1 44.7µM, POLB inh 11.2µM, GLS inh inconclusive, POLI inh 17.8µM | POLI cherry-pick 59.7 | Pol kappa inh-2 6.7 | Pol eta inh-2 30.1
COC12C(COC(N)=O)C3=C(C(=O)C(C)=C(N)C3=O)N1CC1C2N1C (stereo not drawn)	Pol eta inh-1 50.1µM, POLI inh inconclusive | POLI cherry-pick 37.7
CN(C)c1ccc(/C=C/C=C/c2sc3ccccc3[n+]2C)cc1	POLB inh inconclusive, POLI inh inconclusive

Source: PubChem BioAssay (National Center for Advancing Translational Sciences (NCATS))
